Experimental data as given in PubChem BioAssay.
Several values for one entry are separate records, joined by “and”; a condition that tells them apart may be missing. Equal entries are not always repeated. Activity calls are given as the source filed them.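 Rule for the calls, unless noted: active = inhibition at or above 50% relative to wild type and mutant plate controls; inactive = inhibition below 50%.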

Key:
[1] = inhibitors of TNFa-induced NFkB p65 translocation, primary screen, imaging, HUVEC, MLSMR starter and 10KST1 sets (AID 438;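 active = inhibition above 20% together with a positive visual image hit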;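 note: compound added about 3h40 before a 20 min TNFalpha stimulation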;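 for inhibition: signal is the nuclear over cytoplasmic p65 intensity ratio per well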); details: HUVEC TNFa-induced p65 nuclear translocation; cell count: measured here: nuclei count (cytotoxicity indicator), at 2.08 µM; inhibition: at 2 µM, stronger effect = higher value, 0% TNFa-plus-vehicle, 100% no-TNFa wells
[2] = inhibitors of mutant huntingtin aggregation, primary screen, imaging, exon1htt(103Q)mCFP cells, high-content imaging (AID 483;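 active = visual image review flags a hit and inhibition of aggregation exceeds 20%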;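 note: compound exposure lasted 3 days before fixation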;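 for nuclei count: percent of the per-plate median nuclei count of sample wells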); details: exon1htt(103Q)mCFP cell line, aggregate imaging, at 2 µM; inhibition of aggregation: stronger effect = higher value; nuclei count: measured here: cell count, toxicity
[3] = inhibitors of E-selectin induction by TNFa, primary screen, imaging, HUVEC, immunofluorescence, MLSMR starter and 10KST1 sets (AID 487;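 active = visually confirmed hit in the image check and inhibition above 20%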;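 for inhibition: signal is fraction of cell area covered by stained E-selectin grains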;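 for nuclei count: 100% = median nuclei count of all wells on the same plate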); details: HUVEC TNFalpha-induced E-selectin immunofluorescence imaging, at 2 µM; inhibition: stronger effect = higher value; nuclei count: measured here: cell number, toxicity
[4] = DUSP6 inhibitors restoring Erk phosphorylation by chemical complementation, primary imaging in DUSP6-transfected HeLa (AID 609;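 active = compounds giving at least 50% inhibition in the cell-based MKP-3 phosphatase rescue imaging test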;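 for inhibition: phospho-Erk level distribution per well compared with pooled transfected vehicle control wells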); details: HeLa MKP-3 transfected, phospho-Erk imaging KS statistic, at 10 µM, cells stimulated with TPA for 15 min
[5] = biological target: Dual specificity protein phosphatase 6 (Homo sapiens) (UniProt Q16828); test: as above; details: HeLa MKP-3 transfected, phospho-Erk imaging KS statistic; at 10 µM; stronger effect = higher value; cells stimulated with TPA for 15 min
[6] = biological target: Voltage-gated potassium channel subunit beta-2 (Rattus norvegicus) (UniProt P62483); test: KvBeta enzyme negative modulators, primary screen, biochemical, NADPH fluorescence (AID 622;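 active = fluorescence slope higher than the sample average by over 3 SD, cut at about -0.22 in these data, passing the limit was not always enough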;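 note: slope of raw intensity against log time taken from 70 to 1610 s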); details: recombinant KvBeta, 4-cyanobenzaldehyde reduction, at 10 µM, stronger effect = higher value
[7] = biological target: Voltage-gated potassium channel subunit beta-2 (Rattus norvegicus) (UniProt P62483); test: KvBeta positive modulators, primary screen, biochemical, NADPH fluorescence (AID 623;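 active = NADPH fluorescence slope more negative than the mean of all samples by about 3 SD, 99.7% confidence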;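 note: fluorescence intensity change per second fitted from 20 to 320 s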); details: Recombinant KvBeta, NADPH fluorescence decrease slope, 10 min; at 10 µM; stronger effect = lower value
[8] = biological target: Alpha-2C adrenergic receptor (Homo sapiens) (UniProt P18825); test: modulators of alpha2C/GIRK thallium flux, primary screen, cell-based, HEK293 alpha2C/GIRK1/2 (AID 624;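 active = fluorescence slope after compound addition differing from the mean of all screened samples at 99.7% confidence, in either direction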;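 note: slope of fluorescence ratio to pre-addition baseline per second over 15 to 24 s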); details: thallium flux BTC fluorescence, at 10 µM, actives lie on both sides
[9] = inhibitors of larval lipid processing in zebrafish, primary screen, whole organism, PED6 fluorescence, gall bladder and intestine (AID 686;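 active = a full or partial loss of lipid-probe fluorescence in the fish gall bladder, intestine or both, judged by eye; inactive = no fluorescence loss, or compound toxic to the fish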;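 note: larvae 5 to 7 days old with five fish per well; signal comes from phospholipase A2 cleavage of quenched PED6 carried via bile; overnight exposure to compound and PED6 before scoring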); details: Zebrafish larvae PED6 lipid processing, fluorescence scoring; screened at 20 µM (by protocol)
[10] = inhibitors of Chlamydomonas gravitaxis, primary screen, whole organism, Chlamydomonas reinhardtii, WT vs cilia-less mutant, absorbance, 96-well (AID 463189); details: OD600 absorbance, 2 days, at 10 µM, stronger effect = higher value;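 note: 0% = wild type cc124 cells in DMSO and 100% = ciliumless bld1 mutant cells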
[11] = inhibitors of Sendai virus-induced IRF3 signaling, primary screen, TLR/RLR signaling modifier project, cell-based, Sendai virus stimulus, luciferase, 10K MLSCN set (AID 602276;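 active = inhibition at or above 50% at 10 µM; inactive = inhibition below 50%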;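 note: firefly luciferase from ISG56 promoter only with Renilla not read in this screen; 0% = Sendai virus plus DMSO and 100% = medium plus DMSO without virus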); details: HEK293 RL24 IRF3 luciferase reporter, at 10 µM, stronger effect = higher value
[12] = inhibitors of poly I:C-induced TLR3 signaling, primary screen, cell-based, poly I:C stimulus, luciferase, 10K MLSCN set (AID 602277;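 active = inhibition of the reporter signal at or above 50%; inactive = inhibition below 50%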); details: HEK293-TLR3 RL24 IRF3 luciferase reporter, at 10 µM, stronger effect = higher value
[13] = measured here: cell density z-score
[14] = measured here: nuclear c-Myc green intensity z-score
[15] = measured here: nuclear pErk red intensity z-score, stronger effect = higher value

Alpha-2C adrenergic receptor (Homo sapiens), sequence (P18825 whole entry, looked up): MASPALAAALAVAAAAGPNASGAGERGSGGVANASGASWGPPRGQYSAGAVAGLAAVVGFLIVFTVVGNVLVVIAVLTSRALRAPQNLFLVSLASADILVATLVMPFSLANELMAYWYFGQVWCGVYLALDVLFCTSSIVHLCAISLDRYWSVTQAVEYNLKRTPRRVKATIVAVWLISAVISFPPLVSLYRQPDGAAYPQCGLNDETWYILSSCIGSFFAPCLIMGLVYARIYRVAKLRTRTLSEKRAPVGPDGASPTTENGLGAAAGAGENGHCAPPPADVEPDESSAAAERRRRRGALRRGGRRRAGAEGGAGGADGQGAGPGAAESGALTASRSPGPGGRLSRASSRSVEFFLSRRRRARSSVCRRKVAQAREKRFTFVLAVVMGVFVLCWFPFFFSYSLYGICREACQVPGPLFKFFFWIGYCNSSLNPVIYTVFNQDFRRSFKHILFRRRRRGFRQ
Voltage-gated potassium channel subunit beta-2 (Rattus norvegicus), sequence (P62483 whole entry, looked up): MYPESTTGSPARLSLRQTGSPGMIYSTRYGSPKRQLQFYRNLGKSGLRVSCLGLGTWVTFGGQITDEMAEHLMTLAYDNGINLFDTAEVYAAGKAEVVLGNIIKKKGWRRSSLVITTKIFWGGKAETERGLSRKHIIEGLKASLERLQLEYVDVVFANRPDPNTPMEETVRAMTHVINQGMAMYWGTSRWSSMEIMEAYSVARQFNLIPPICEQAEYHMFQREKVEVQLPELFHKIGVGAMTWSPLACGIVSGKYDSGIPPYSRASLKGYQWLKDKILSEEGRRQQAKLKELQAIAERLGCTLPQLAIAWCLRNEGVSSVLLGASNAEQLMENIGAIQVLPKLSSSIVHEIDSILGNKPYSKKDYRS
Dual specificity protein phosphatase 6 (Homo sapiens), sequence (Q16828 whole entry, looked up): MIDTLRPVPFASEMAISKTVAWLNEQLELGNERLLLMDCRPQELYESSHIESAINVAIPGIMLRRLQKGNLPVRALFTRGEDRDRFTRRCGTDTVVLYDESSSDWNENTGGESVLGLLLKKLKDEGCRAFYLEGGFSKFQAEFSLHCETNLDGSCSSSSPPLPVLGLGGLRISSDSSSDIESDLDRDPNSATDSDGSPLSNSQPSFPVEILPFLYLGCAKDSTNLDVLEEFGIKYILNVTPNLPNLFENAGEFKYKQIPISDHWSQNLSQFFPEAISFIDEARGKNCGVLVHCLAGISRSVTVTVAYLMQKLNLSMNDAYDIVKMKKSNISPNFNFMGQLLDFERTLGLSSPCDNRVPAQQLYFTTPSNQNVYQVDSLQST

| Structure (SMILES) | cell count [1] | inhibition [1] | inhibition of aggregation [2] | nuclei count [2] [%] | inhibition [3] | nuclei count [3] | z-score [4, 13] | z-score [4, 14] | z-score [4, 15] | inhibition [5] | fluorescence slope [6] | NADPH fluorescence slope [7] | slope [8] | outcome [9] | inhibition [10] | inhibition [11] | inhibition [12] |
| --- | --- | --- | --- | --- | --- | --- | --- | --- | --- | --- | --- | --- | --- | --- | --- | --- | --- |
| O=C(C1CCCCC1)N1CC(=O)N2CCc3ccccc3C2C1 (configuration not stated) | 552 and 561 | -7.7% (inactive) and -4.1% (inactive) | 16.2% (inactive) | 109 | -103% (inactive) and -50.4% (inactive) | 115% and 103% | -1.12 and -0.574 | 0.266 and 0.927 | -0.413 and -1.5 | 1.48% (inactive) and 1.9e-07% (inactive) | -0.447 (inactive) and -0.51 (inactive) | 2.3e-05 (inactive) and -4.3e-06 (inactive) | 0.00517 (inactive) and 0.00493 (inactive) | inactive | 6.15% (inactive) and -13.5% (inactive) and -10.9% (inactive) | 8.76% (inactive) | 17.3% (inactive) |
| CCC1(c2ccccc2)C(=O)NCNC1=O | 647 | 3.5% (inactive) | -10.2% (inactive) | 103 | -70% (inactive) | 129% | -0.87 | 2.71 | -0.522 | 5.79% (inactive) | -0.469 (inactive) | -8.7e-06 (inactive) | 0.00482 (inactive) | inactive | -4.31% (inactive) and 28.8% (inactive) | 17% (inactive) | 30.6% (inactive) |
| CC(=O)Nc1ccc(S(=O)(=O)Nc2nc3n(n2)C(c2ccccc2)CC(=O)N3)cc1 (configuration not stated) | 456 | -7.4% (inactive) | -5.2% (inactive) | 116 | -106% (inactive) | 137% | -0.235 | -1.01 | 1.56 | 21% (inactive) | -0.507 (inactive) | -2e-05 (inactive) | 0.00521 (inactive) | inactive | -0.258% (inactive) | 16.4% (inactive) | 16.2% (inactive) |
| COc1cccc(OC)c1OCCN1CCN(C(=O)c2ccco2)CC1 | 361 | -3.1% (inactive) | 10.7% (inactive) | 104 | -24.8% (inactive) | 102% | 0.154 | 0.0392 | -1.87 | 13.2% (inactive) | -0.538 (inactive) | -6.4e-05 (inactive) | 0.00433 (inactive) | inactive | -8.27% (inactive) | 11.8% (inactive) | 17.9% (inactive) |
| N=c1c[n+](N2CCOCC2)[n-]o1 | 605 | -7.1% (inactive) | 4.6% (inactive) | 86.9 | -109% (inactive) | 139% | 0.144 | -0.44 | 0.201 | -8.38% (inactive) | -0.496 (inactive) | -5.7e-05 (inactive) | 0.00445 (inactive) | inactive | 5.26% (inactive) and -2.73% (inactive) | 19.5% (inactive) | 43.7% (inactive) |
| CCOC(=O)N1CCN(c2ncnc3c2[nH]c2ccc(OC)cc23)CC1 | 520 | -6% (inactive) | 2.6% (inactive) | 109 | 6.4% (inactive) | 100% | 1.15 | -0.635 | 1.15 | 0.671% (inactive) | -0.222 (inactive) | -4.8e-05 (inactive) | 0.00434 (inactive) | inactive | 8.03% (inactive) | -1.93% (inactive) | -5.19% (inactive) |
| CCOC(=O)c1c(C(F)(F)C(F)(F)C(F)(F)C(F)(F)F)n[nH]c1C | 532 | -3.7% (inactive) | 10.3% (inactive) | 97.3 | -78.6% (inactive) | 128% | -0.312 | 0.0825 | -0.449 | 11.3% (inactive) | -0.521 (inactive) | -9.8e-05 (inactive) | 0.00424 (inactive) | inactive | 17.6% (inactive) | 17.2% (inactive) | 24.6% (inactive) |
| CCCCNc1cc(C(=O)O)cc(S(N)(=O)=O)c1Oc1ccccc1 | 603 | -16.6% (inactive) | -13.4% (inactive) | 110 | -136% (inactive) | 140% | 0.424 | 0.482 | -0.678 | 15.3% (inactive) | -0.47 (inactive) | -6.3e-05 (inactive) | 0.00446 (inactive) | inactive | 7.78% (inactive) and -7.14% (inactive) | 13.2% (inactive) | 38.2% (inactive) |
| O=C1N[C@@H](Cc2cnc[nH]2)C(=O)N2CCC[C@@H]12 | 563 | -1.5% (inactive) | 17.2% (inactive) | 95.1 | -32% (inactive) | 119% | -1.25 | 0.0399 | -0.395 | -0.493% (inactive) | -0.516 (inactive) | -4.6e-05 (inactive) | 0.0041 (inactive) | inactive | 10.3% (inactive) | 16.7% (inactive) | 33.3% (inactive) |
| CNCCC=C1c2ccccc2CCc2ccccc21 | 525 | 0.8% (inactive) | 8% (inactive) | 77 | -20.7% (inactive) | 117% | -0.881 | -0.123 | 2.59 | -10.4% (inactive) | -0.521 (inactive) | -4.9e-05 (inactive) | 0.00426 (inactive) | inactive | 34% (inactive) and 30.7% (inactive) | 29.4% (inactive) | 43.5% (inactive) |
| CCCCCC#CCC#CCC#CCC#CCCCC(=O)O | 542 | -10.5% (inactive) | -23.3% (inactive) | 92.5 | -39.3% (inactive) | 127% | -0.772 | 0.757 | 0.0999 | -0.493% (inactive) | -0.461 (inactive) | -0.000212 (active) | 0.00468 (inactive) | inactive | 2.88% (inactive) | 11% (inactive) | 33.2% (inactive) |
